The results in this text go back to PubChem BioAssay (EPA / NIEHS).

Results filed as inconclusive are left out. Calls of active or inactive are those of the source. How the source made its calls, unless noted: active means hit-call score of the fitted dose curve at least 0.9, where 1 is the maximum; inconclusive means response in the unintended direction; inactive means score below 0.9.

Sequence of human Peroxisome Proliferator-activated Receptor delta (PPARd), PPARD (gene 5467) (Q03181 whole entry, looked up): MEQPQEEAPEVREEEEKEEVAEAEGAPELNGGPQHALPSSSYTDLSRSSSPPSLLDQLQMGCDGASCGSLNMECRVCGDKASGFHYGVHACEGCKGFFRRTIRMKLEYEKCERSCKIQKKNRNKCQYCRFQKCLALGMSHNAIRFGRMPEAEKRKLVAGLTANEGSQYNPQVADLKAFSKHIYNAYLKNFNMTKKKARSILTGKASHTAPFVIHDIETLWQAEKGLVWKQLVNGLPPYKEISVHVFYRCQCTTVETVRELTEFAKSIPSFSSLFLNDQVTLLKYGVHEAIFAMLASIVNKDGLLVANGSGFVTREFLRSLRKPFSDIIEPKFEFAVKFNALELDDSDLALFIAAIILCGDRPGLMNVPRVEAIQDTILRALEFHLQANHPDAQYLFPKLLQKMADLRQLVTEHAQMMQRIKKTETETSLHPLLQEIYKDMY

The first experiment deals with Cellular tumor antigen p53 (Homo sapiens) (UniProt P04637). In words: ATG_p53_CIS: Attagene CIS-FACTORIAL HepG2 Assay for human p53 Transcription Factor (AID 2282994; active means hit-call score of the fitted dose curve at least 0.9, where 1 is the maximum; inactive means score below 0.9). To be noted: HepG2 p53 cis-element reporter, Attagene mRNA; actives raise or lower the signal. A digest of the protocol: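 Transiently transfected HepG2 (multiple cis reporter transcription units); exposure 24 h; reporter RNA via RT-PCR, 6-FAM extension, 2 h HpaI digest at 37 C, CE detection; DMSO baseline.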
Sequence of Cellular tumor antigen p53 (Homo sapiens) (P04637 whole entry, looked up): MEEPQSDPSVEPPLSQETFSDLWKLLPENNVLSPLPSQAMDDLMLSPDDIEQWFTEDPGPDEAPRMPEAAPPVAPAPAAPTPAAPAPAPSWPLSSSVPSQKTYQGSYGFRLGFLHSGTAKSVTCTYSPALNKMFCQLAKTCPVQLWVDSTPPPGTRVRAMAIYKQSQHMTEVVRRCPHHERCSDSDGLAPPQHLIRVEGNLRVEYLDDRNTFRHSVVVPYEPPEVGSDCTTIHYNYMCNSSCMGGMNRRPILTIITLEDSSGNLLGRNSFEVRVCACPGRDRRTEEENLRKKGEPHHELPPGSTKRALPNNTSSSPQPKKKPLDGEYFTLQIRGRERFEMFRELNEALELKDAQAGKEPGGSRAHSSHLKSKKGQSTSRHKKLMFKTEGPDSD
For the molecule `CC(O)C(C)O` (configuration not stated), the molecule was called inactive.

On to `C=CCOc1nc(OCC=C)nc(OCC=C)n1`, for which the molecule was called inactive.

Turning to `CC(C)(C)C(=O)c1ccccc1`, the molecule was classed as inactive.

For the molecule `C#C[C@]1(O)CC[C@H]2[C@@H]3CCC4=Cc5oncc5C[C@]4(C)[C@H]3CC[C@@]21C`, the concentration at half-maximal activity (AC50) (commonly the midpoint of the concentration-response curve, whichever way the signal moves) was 24.7 µM (active).

`CC1CCC(C(C)CS)CC1S` (configuration not stated): the concentration at half-maximal activity (AC50) was 52.6 µM (active).

For the molecule `CC(=O)O[C@]1(C(C)=O)CC[C@H]2[C@@H]3C[C@H](C)C4=CC(=O)CC[C@]4(C)[C@H]3CC[C@@]21C`, the half-maximal activity concentration (AC50) is 34.9 µM (active).

Turning to `O=C(O)C[C@H](O)C[C@H](O)/C=C/c1c(C2CC2)nc2ccccc2c1-c1ccc(F)cc1`, the molecule was classed as inactive.

On to `O=S(=O)(O)c1cccc2c(S(=O)(=O)O)cccc12`, for which the result was inactive.

As to `NC(=O)c1ccccc1Cl`, the AC50 was 143 µM (active).

Regarding `CC1(C)CCC(C)(C)c2cc(C(=O)Nc3ccc(C(=O)O)cc3)ccc21`, the half-maximal activity concentration (AC50) is 55.1 µM (active).

Read-out in another experiment: not listed separately
In words: BSK_3C_uPAR: BioMAP Diversity Plus: 3C Assay for Urokinase-type plasminogen activator receptor (uPAR) Biomarker Activity (AID 2282998; active means hit-call score of the fitted dose curve at least 0.9, where 1 is the maximum; inactive means score below 0.9). Particulars: BioMAP 3C HUVEC, uPAR biomarker ELISA; actives raise or lower the signal. A digest of the protocol: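 HUVEC primary cells; 24 h post-dose; uPAR by ELISA; gain or loss of signal fitted bidirectionally vs DMSO baseline.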
A general note: ELISA stands for enzyme-linked immunosorbent assay.
In the case of `C#C[C@]1(O)CC[C@H]2[C@@H]3CCC4=Cc5oncc5C[C@]4(C)[C@H]3CC[C@@]21C`, the concentration at half-maximal activity (AC50) was 6.51 µM (active).

For `CC1CCC(C(C)CS)CC1S` (configuration not stated), the result was inactive.

On to `CC(=O)O[C@]1(C(C)=O)CC[C@H]2[C@@H]3C[C@H](C)C4=CC(=O)CC[C@]4(C)[C@H]3CC[C@@]21C`, for which the outcome was inactive.

For `O=C(O)C[C@H](O)C[C@H](O)/C=C/c1c(C2CC2)nc2ccccc2c1-c1ccc(F)cc1`, the AC50 was 0.289 µM (active).

Read-out in a further experiment: not listed separately
The experiment in a line: BSK_3C_VCAM1: BioMAP Diversity Plus: 3C Assay for Vascular cell adhesion molecule 1 (VCAM1) Biomarker Activity (AID 2282999; active means hit-call score of the fitted dose curve at least 0.9, where 1 is the maximum; inactive means score below 0.9). Particulars: BioMAP 3C HUVEC, VCAM1 ELISA, cytokine-stimulated; actives raise or lower the signal. A digest of the protocol:
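Vascular primary endothelium (human umbilical vein) was exposed to chemicals and assayed 24 h later. VCAM-1 levels came from ELISA, with DMSO serving as baseline for bidirectional fitting.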
Consider `C#C[C@]1(O)CC[C@H]2[C@@H]3CCC4=Cc5oncc5C[C@]4(C)[C@H]3CC[C@@]21C`, for which the outcome was inactive.

For the molecule `CC1CCC(C(C)CS)CC1S` (configuration not stated), the concentration at half-maximal activity (AC50) is 30 µM (active).

Consider `CC(=O)O[C@]1(C(C)=O)CC[C@H]2[C@@H]3C[C@H](C)C4=CC(=O)CC[C@]4(C)[C@H]3CC[C@@]21C`, for which the result was inactive.

`O=C(O)C[C@H](O)C[C@H](O)/C=C/c1c(C2CC2)nc2ccccc2c1-c1ccc(F)cc1`: the result was inactive.

Read-out in the next experiment: not listed separately
The experiment in a line: BSK_4H_Eotaxin3: BioMAP Diversity Plus: 4H Assay for Eotaxin 3 Biomarker Activity (AID 2283000; active means hit-call score of the fitted dose curve at least 0.9, where 1 is the maximum; inactive means score below 0.9;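 on outcome: CCL26 protein level quantified by ELISA in parallel with SRB cytotoxicity check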). To be noted: primary human endothelial cells (HUVEC); actives raise or lower the signal. A digest of the protocol:
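Readout is Eotaxin-3 (CCL26) level by ELISA in primary human umbilical vein endothelial cells harvested 24 h after chemical exposure; activity fitted in both directions against DMSO control.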
On to `C#C[C@]1(O)CC[C@H]2[C@@H]3CCC4=Cc5oncc5C[C@]4(C)[C@H]3CC[C@@]21C`, for which the result was inactive.

On to `CC1CCC(C(C)CS)CC1S` (configuration not stated), for which the AC50 was 30.3 µM (active).

As for `CC(=O)O[C@]1(C(C)=O)CC[C@H]2[C@@H]3C[C@H](C)C4=CC(=O)CC[C@]4(C)[C@H]3CC[C@@]21C`, the outcome was inactive.

For the molecule `O=C(O)C[C@H](O)C[C@H](O)/C=C/c1c(C2CC2)nc2ccccc2c1-c1ccc(F)cc1`, the concentration at half-maximal activity (AC50) is 0.198 µM (active).

For the next experiment, the target named is human Peroxisome Proliferator-activated Receptor alpha (PPARa), PPARA (gene 5465) (UniProt Q07869). The experiment in a line: ATG_PPARa_TRANS: Attagene TRANS-FACTORIAL HepG2 Assay for human Peroxisome Proliferator-activated Receptor alpha (PPARa) (AID 2283001).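 On AC50: potency for gain of reporter signal over DMSO so agonist or activator.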
Sequence of human Peroxisome Proliferator-activated Receptor alpha (PPARa), PPARA (gene 5465) (Q07869 whole entry, looked up): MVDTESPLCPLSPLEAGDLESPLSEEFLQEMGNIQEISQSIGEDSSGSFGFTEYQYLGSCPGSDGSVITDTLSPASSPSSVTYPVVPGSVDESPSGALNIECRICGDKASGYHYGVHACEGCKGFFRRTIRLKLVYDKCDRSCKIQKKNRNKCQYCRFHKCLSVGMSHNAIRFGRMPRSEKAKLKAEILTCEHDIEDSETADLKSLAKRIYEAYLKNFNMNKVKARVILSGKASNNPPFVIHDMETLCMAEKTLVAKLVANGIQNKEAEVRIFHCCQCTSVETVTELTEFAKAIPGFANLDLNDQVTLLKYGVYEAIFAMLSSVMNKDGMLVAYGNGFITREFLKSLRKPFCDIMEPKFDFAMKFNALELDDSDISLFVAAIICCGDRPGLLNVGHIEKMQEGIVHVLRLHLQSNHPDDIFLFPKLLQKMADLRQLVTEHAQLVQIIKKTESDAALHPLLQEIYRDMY
Settings: not given
A digest of the protocol: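 Exposure: 24 h, transiently transfected HepG2 cells. Endpoint: GAL4-UAS reporter mRNA, RT-PCR with capillary electrophoresis fluorescence. Baseline: DMSO; increases fitted.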
For the molecule `CC(O)C(C)O` (configuration not stated), the molecule was classed as inactive.

For the molecule `C=CCOc1nc(OCC=C)nc(OCC=C)n1`, the molecule was classed as inactive.

Consider `CC(C)(C)C(=O)c1ccccc1`, for which the molecule was called inactive.

Consider `C#C[C@]1(O)CC[C@H]2[C@@H]3CCC4=Cc5oncc5C[C@]4(C)[C@H]3CC[C@@]21C`, for which the AC50 was 176 µM (active).

On to `CC1CCC(C(C)CS)CC1S` (configuration not stated), for which the concentration at half-maximal activity (AC50) was 53.7 µM (active).

`Cc1c(N(C)C)c(=O)n(-c2ccccc2)n1C`: the molecule was called inactive.

For `COCCOCCOCCOCCOCCO`, the call was inactive.

As for `O=C1NC(=O)c2ccccc21`, the outcome was inactive.

With `C=CC(=O)OCCOCCOCC`, the outcome was inactive.

Regarding `CCCCCCCCCCCCOCCO`, the outcome was inactive.

With `O=C(O)C[C@H](O)C[C@H](O)/C=C/c1c(C2CC2)nc2ccccc2c1-c1ccc(F)cc1`, the outcome was inactive.

In the case of `O=C(O)CCCCCCCCCCC(=O)O`, the molecule was classed as inactive.

`O=S(=O)(O)NC1CCCCC1`: the result was inactive.

Turning to `CCCC(=O)OCCC(C)CCC=C(C)C` (configuration not stated), the molecule was classed as inactive.

Turning to `Nc1nc2ccc([N+](=O)[O-])cc2s1`, the molecule was classed as inactive.

As for `Cc1ccc(C(C)C)cc1O`, the call was inactive.

As to `O=S(=O)(O)c1cccc2c(S(=O)(=O)O)cccc12`, the molecule was classed as inactive.

With `NC(=O)c1ccccc1Cl`, the result was inactive.

On to `O=C(COc1ccc(Cl)cc1)N1CCN(Cc2ccc3c(c2)OCO3)CC1`, for which the molecule was classed as inactive.

As to `C=CC(=O)OCC(O)COc1ccccc1` (configuration not stated), the half-maximal activity concentration (AC50) was 17.3 µM (active).

For `CC1(C)CCC(C)(C)c2cc(C(=O)Nc3ccc(C(=O)O)cc3)ccc21`, the result was inactive.

Another experiment addresses human Peroxisome Proliferator-activated Receptor delta (PPARd), PPARD (gene 5467) (UniProt Q03181). In words: ATG_PPARd_TRANS: Attagene TRANS-FACTORIAL HepG2 Assay for human Peroxisome Proliferator-activated Receptor delta (PPARd) (AID 2283002).
Settings: not given
A digest of the protocol: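 HepG2 cells transiently transfected with multiplexed GAL4-UAS reporter units and exogenous chimeric NR-Gal4 proteins; 24 h compound exposure. Reporter mRNA measured by RT-PCR, 6-FAM labelling, HpaI digestion and capillary electrophoresis; gain of signal versus DMSO.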
For `CN(C)c1ccc(O)c2c1C[C@H]1C[C@H]3[C@H](N(C)C)C(=O)C(C(N)=O)=C(O)[C@@]3(O)C(=O)C1=C2O`, the molecule was classed as inactive.

With `CC(C)(Oc1ccc(CCNC(=O)c2ccc(Cl)cc2)cc1)C(=O)O`, the half-maximal activity concentration (AC50) was 79.4 µM (active).

In the case of `CC(O)C(C)O` (configuration not stated), the molecule was called inactive.

For the molecule `C=CCOc1nc(OCC=C)nc(OCC=C)n1`, the molecule was called inactive.

`CCOC(=O)c1ccccc1OC`: the call was inactive.

As for `C=CC[N+](C)(C)CC=C`, the outcome was inactive.

Consider `CC(C)(C)C(=O)c1ccccc1`, for which the outcome was inactive.

For the molecule `OCCOc1cccc(OCCO)c1`, the outcome was inactive.

Turning to `CC1=CC(=O)NS(=O)(=O)O1`, the result was inactive.

As to `C#C[C@]1(O)CC[C@H]2[C@@H]3CCC4=Cc5oncc5C[C@]4(C)[C@H]3CC[C@@]21C`, the result was inactive.

As to `CC1CCC(C(C)CS)CC1S` (configuration not stated), the molecule was called inactive.

For the molecule `COCCOCCOCCOCCOCCO`, the molecule was classed as inactive.

As to `O=c1oc(=O)c2cc3c(=O)oc(=O)c3cc12`, the call was inactive.

In the case of `CC(c1cc2ccccc2s1)N(O)C(N)=O` (configuration not stated), the result was inactive.

`O=S(=O)(O)c1cccc2c(S(=O)(=O)O)cccc12`: the result was inactive.

For `Cc1ccc(C=O)s1`, the result was inactive.

Regarding `NC(=O)c1ccccc1Cl`, the molecule was classed as inactive.

On to `C=CC(=O)OCC(O)COc1ccccc1` (configuration not stated), for which the call was inactive.

In the case of `CC1(C)CCC(C)(C)c2cc(C(=O)Nc3ccc(C(=O)O)cc3)ccc21`, the outcome was inactive.
